Test results taken from the supplement of paper PMC6555819.

Assays:
Experiment in all cases: PBM binding z-score (relative to random genomic background probes); higher = stronger binding; sequences stand for … in GC…GCGATTGACAGCGTAGAATGAAGG
[1] = test system: FXR:RXRa (NR concentration 270 nM, RXRa partner concentration 90 nM)
Outline: (§1)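 Antibodies against each partner of ligand-free nuclear receptor dimers (one per run) detected binding on custom Agilent 4×180K protein-binding microarrays after 1 h incubation. The double-stranded probes had 34-nt variable regions carrying direct-repeat seeds, single-nucleotide variants, half-site ablations and random human genomic background sequences. Binding z-scores, from regression-normalized fluorescence, use the random background probes as reference.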

[2] = test system: LXRa:RXRa (NR concentration 270 nM, RXRa partner concentration 90 nM)
Outline: as §1

[3] = test system: LXRa homodimer (NR concentration 270 nM)
Outline: as §1

[4] = test system: LXRb:RXRa (NR concentration 270 nM, RXRa partner concentration 90 nM)
Outline: as §1

[5] = test system: LXRb homodimer (NR concentration 270 nM)
Outline: as §1

[6] = test system: PPARa:RXRa (NR concentration 270 nM, RXRa partner concentration 90 nM)
Outline: as §1

[7] = test system: PPARg:RXRa (NR concentration 180 nM, RXRa partner concentration 90 nM)
Outline: as §1

[8] = test system: PPARg:RXRa 270nM:90nM, anti-RXR (NR concentration 270 nM, RXRa partner concentration 90 nM)
Outline: as §1

[9] = test system: PPARg:RXRa 30nM:10nM, anti-RXR (NR concentration 30 nM, RXRa partner concentration 10 nM)
Outline: as §1

[10] = test system: PPARg:RXRa 90nM:30nM, anti-RXR (NR concentration 90 nM, RXRa partner concentration 30 nM)
Outline: as §1

[11] = test system: PPARg:RXRa DBDmut IVT, anti-RXR (DBD mutation: RXRa K156A/R161A, NR concentration 270 nM, RXRa partner concentration 90 nM)
Outline: as §1

[12] = test system: PPARg:RXRa IVT, anti-PPARg (NR concentration 270 nM, RXRa partner concentration 90 nM)
Outline: as §1

[13] = test system: PPARg DBDmut:RXRa IVT, anti-PPARg (DBD mutation: PPARg1 K132A/R137A, NR concentration 270 nM, RXRa partner concentration 90 nM)
Outline: as §1

[14] = test system: PPARg DBDmut IVT, anti-PPARg (DBD mutation: PPARg1 K132A/R137A, NR concentration 270 nM)
Outline: as §1

[15] = test system: PPARg homodimer (NR concentration 180 nM)
Outline: as §1

[16] = test system: PXR:RXRa (NR concentration 270 nM, RXRa partner concentration 90 nM)
Outline: as §1

[17] = test system: PXR homodimer (NR concentration 270 nM)
Outline: as §1

[18] = test system: RARa:RXR (NR concentration 270 nM, RXRa partner concentration 90 nM)
Outline: as §1

[19] = test system: RARa homodimer (NR concentration 270 nM)
Outline: as §1

[20] = test system: RARb:RXRa (NR concentration 270 nM, RXRa partner concentration 90 nM)
Outline: as §1

Row | Sequence | PBM binding z-score [1] | PBM binding z-score [2] | PBM binding z-score [3] | PBM binding z-score [4] | PBM binding z-score [5] | PBM binding z-score [6] | PBM binding z-score [7] | PBM binding z-score [8] | PBM binding z-score [9] | PBM binding z-score [10] | PBM binding z-score [11] | PBM binding z-score [12] | PBM binding z-score [13] | PBM binding z-score [14] | PBM binding z-score [15] | PBM binding z-score [16] | PBM binding z-score [17] | PBM binding z-score [18] | PBM binding z-score [19] | PBM binding z-score [20]
1 | CGTCCATGGTCAAAGGTCAGTGAAGAGATGACGG | 3.85 | 3.63 | 0.607 | 3.29 | 0.097 | 4.92 | 7.27 | 7.01 | 5.64 | 7.4 | 0.409 | 3.55 | 0.423 | 0.425 | 6.15 | 4.15 | 0.407 | 5.38 | 0.504 | 4.41
2 | CGAACTAGGTCAGGACAGGACAGTGAAGGATGAT | 1.85 | 0.936 | -0.238 | 0.443 | -0.587 | 3.13 | 5.98 | 5.1 | 2.35 | 4.11 | 7.58 | 7.47 | 1.64 | 0.603 | 0.819 | 1.25 | -0.213 | 0.766 | -0.133 | 3.44
3 | TCTATTATTTGAAGGGCAACCGACGAGTCCGTTT | 1.12 | 1.55 | 1.32 | 1.35 | 0.721 | 1.29 | 0.336 | 2.22 | 4.08 | 3.41 | 2.78 | 0.734 | 0.771 | 1.44 | 2.12 | 1.23 | 1.48 | 0.961 | 3.23 | 1.56
4 | CCAGACAGGTGAGAAGGTAACTCGGCCTCGATTA | -0.0113 | 0.14 | -0.0117 | -0.138 | -0.518 | 0.585 | 0.364 | 0.533 | -0.307 | 0.171 | 1.02 | 0.832 | -0.526 | -1.05 | 0.472 | -0.382 | -0.139 | -0.0873 | 0.15 | 0.513
5 | TCGAGTAGGTTAGGGCCATTCAGAATGGCGTCGA | 0.218 | -0.0329 | -0.658 | -0.207 | -1.05 | 0.58 | 0.0561 | 0.722 | 0.497 | 0.65 | 1.63 | 0.942 | -0.334 | 0.0284 | -0.315 | 0.054 | -0.626 | -0.18 | -0.395 | 0.699
6 | ACTAGTTGGTCAGCTGAGGTCCCACACAATTCGG | 0.639 | -0.375 | -0.16 | -0.219 | 0.179 | -0.1 | 0.275 | -0.102 | -0.52 | -0.3 | 0.847 | 1.02 | -0.38 | 1.01 | 0.419 | 0.0973 | -0.424 | 0.479 | -0.0479 | 0.921
